# Among all 39,000 compounds or so, about 1,500 (3.8%) were called active. The sample as a whole holds a higher share of actives than the screen did.
# Tested on: HSkMC (human skeletal muscle cells)
# Assay: cytotoxicity call (relative viability < 0.9)
# Settings: 10 µM
row,Compound,cytotoxicity call
1,CC(C)N1C[C@H](C)[C@@H](CN(C)Cc2ccc(Oc3ccccc3)cc2)Oc2c(NC(=O)C3CCNCC3)cccc2C1=O,active
2,C[C@H](CO)N1C[C@H](C)[C@@H](CN(C)Cc2ccc(-c3ccccc3)cc2)Oc2ccc(NC(=O)Nc3ccccc3)cc2CC1=O,inactive
3,COc1ccc(NC(=O)Nc2ccc3c(c2)C(=O)N([C@@H](C)CO)C[C@H](C)[C@@H](CN(C)Cc2ccc(Cl)c(Cl)c2)OCCCC[C@@H](C)O3)cc1,inactive
4,C[C@H](CO)N1C[C@H](C)[C@H](CN(C)C)Oc2ccc(NC(=O)Cc3cn(C)c4ccccc34)cc2CC1=O,inactive
5,C[C@H]1CN([C@@H](C)CO)C(=O)Cc2cc(NS(=O)(=O)c3cn(C)cn3)ccc2O[C@@H]1CN(C)S(=O)(=O)c1ccc(Cl)cc1,inactive
6,C[C@@H]1CN([C@H](C)CO)C(=O)c2cc(NC(=O)Cc3cn(C)c4ccccc34)ccc2O[C@@H]1CN(C)Cc1ccc(Oc2ccccc2)cc1,inactive
7,COc1ccc(C#Cc2ccc([C@H]3[C@H](CO)N4CCCCN(S(=O)(=O)c5cn(C)cn5)C[C@@H]34)cc2)cc1,inactive
8,CCOc1cc2ncc(C#N)c(Nc3ccc(OCc4ccccn4)c(Cl)c3)c2cc1NC(=O)/C=C/CN(C)C,active
9,COc1ccc(NC(=O)Nc2ccc3c(c2)C(=O)N([C@@H](C)CO)C[C@H](C)[C@@H](CN(C)C(=O)Nc2ccc(F)cc2)OCCCC[C@H](C)O3)cc1,inactive
10,C[C@H]1CN([C@@H](C)CO)C(=O)Cc2cc(NS(C)(=O)=O)ccc2O[C@@H]1CN(C)Cc1ccc(C(=O)O)cc1,inactive
11,C[C@@H]1CN([C@@H](C)CO)C(=O)Cc2cc(NC(=O)Nc3ccc(C(F)(F)F)cc3)ccc2O[C@H]1CN(C)Cc1ccc(Cl)c(Cl)c1,active
12,Cc1ccc([C@@H]2CC(=O)N[C@@H]2C(N)=O)cc1,inactive
13,Cc1c2occ(C(C)(C)C)c2cc2c3c(c(=O)oc12)CCCC3,inactive
14,C[C@@H]1CCCCO[C@H](CN(C)Cc2ccc(C(=O)O)cc2)[C@@H](C)CN([C@H](C)CO)C(=O)c2cc(NS(=O)(=O)c3ccc(Cl)cc3)ccc2O1,inactive
15,C[C@H](CO)N1C[C@H](C)[C@H](CN(C)C(=O)Cc2ccccc2)OCCCC[C@H](C)Oc2ccc(NC(=O)Nc3ccc(C(F)(F)F)cc3)cc2C1=O,inactive
16,C[C@@H]1CCCCO[C@@H](CN(C)Cc2ccccc2)[C@H](C)CN([C@@H](C)CO)C(=O)c2cc(NC(=O)Cc3ccccc3)ccc2O1,inactive
17,COc1c(OCCCN2CCOCC2)ccc2c1N=C(NC(=O)c1cnc(N)nc1)N1CCN=C21,inactive
18,COCC(=O)Nc1ccc2c(c1)C(=O)N(C)C[C@@H](OC)[C@@H](C)CN(C(=O)Cc1cccnc1)[C@H](C)CO2,inactive
19,C[C@H](CO)N1C[C@H](C)[C@H](CN(C)Cc2ccc(C(F)(F)F)cc2)OCCCC[C@H](C)Oc2ccc(NS(C)(=O)=O)cc2C1=O,inactive

row,Compound,cytotoxicity call
1,C[C@@H]1CN([C@H](C)CO)C(=O)c2cc(NC(=O)Nc3ccccc3)ccc2O[C@@H](C)CCCCO[C@@H]1CN(C)Cc1ccc(Cl)c(Cl)c1,inactive
2,CS(=O)(=O)Nc1ccc2c(c1)[C@H]1C[C@H](CC(=O)NCc3ccc(-c4ccccc4)cc3)O[C@H](CO)[C@H]1O2,inactive
3,Cc1cc(CN)cc(C)c1NC(=O)c1ccc(-c2cc(Cl)ccc2Cl)o1,active
4,C[C@@H]1CN([C@@H](C)CO)C(=O)c2cccc(NC(=O)Nc3ccccc3)c2O[C@@H]1CN(C)Cc1ccc(-c2ccccc2)cc1,active
5,Cc1ccc(S(=O)(=O)Nc2ccc3c(c2)C(=O)N([C@@H](C)CO)C[C@@H](C)[C@H](CN(C)Cc2ccc(-c4ccccc4)cc2)O3)cc1,inactive
6,C[C@@H]1CN([C@@H](C)CO)C(=O)c2cc(NC(=O)Nc3ccc4c(c3)OCO4)ccc2O[C@@H](C)CCCCO[C@H]1CN(C)C(=O)c1ccccc1,inactive
7,O=C(C[C@H]1CC[C@H]2[C@@H](COC[C@@H](O)CN2C(=O)c2ccc3c(c2)OCO3)O1)NCCN1CCCC1,inactive
8,NCc1ccc(-n2cccn2)cc1,inactive
9,C[C@H](CO)N1C[C@H](C)[C@H](CN(C)Cc2ccc3c(c2)OCO3)Oc2ccc(NC(=O)Nc3ccc(C(F)(F)F)cc3)cc2CC1=O,inactive
10,C[C@@H]1CN([C@@H](C)CO)C(=O)c2cc(NC(=O)Nc3cccc4ccccc34)ccc2O[C@@H]1CN(C)S(=O)(=O)c1ccc(Cl)cc1,inactive
11,C[C@H]1CN([C@@H](C)CO)C(=O)Cc2cc(NC(=O)Nc3cccc4c3CCCC4)ccc2O[C@H]1CN(C)S(=O)(=O)c1ccc(Oc2ccccc2)cc1,inactive
12,CC(=O)N1C[C@@H](NC(=O)c2nccn2C)[C@@H]2OCCC[C@@H]21,inactive
13,C[C@@H]1CCCCO[C@H](CN(C)C(=O)C2CCCCC2)[C@H](C)CN([C@@H](C)CO)C(=O)c2cc(NS(=O)(=O)c3ccc(Cl)cc3)ccc2O1,active
14,C[C@H](CO)N1C[C@H](C)[C@@H](CN(C)C(=O)Nc2cccc3ccccc23)Oc2ccc(NC(=O)Nc3cccc4ccccc34)cc2C1=O,inactive
15,C[C@@H]1CN([C@@H](C)CO)C(=O)c2cc(NS(C)(=O)=O)ccc2O[C@H]1CN(C)Cc1ccc(C(=O)Nc2ccccc2N)cc1,inactive
16,O=C(C[C@@H]1CC[C@@H]2[C@H](COC[C@@H](O)CN2S(=O)(=O)c2ccccc2)O1)NCc1ccc2c(c1)OCO2,inactive
17,COc1ccc(S(=O)(=O)Nc2ccc3c(c2)C(=O)N([C@H](C)CO)C[C@H](C)[C@H](CN(C)C(=O)Nc2c(C)noc2C)OCCCC[C@H](C)O3)cc1,inactive
18,C[C@@H]1CN([C@@H](C)CO)C(=O)c2cc(NC(=O)NC3CCCCC3)ccc2O[C@@H]1CN(C)C(=O)Nc1cccc2ccccc12,active
19,CS(=O)(=O)Nc1ccc2c(c1)[C@H]1C[C@H](CC(=O)NCc3ccc(-c4ccccc4)cc3)O[C@@H](CO)[C@H]1O2,inactive

# — the antibiotic and cytotoxicity screens of Wong et al. (2023)
